Assay results: the supplement of paper PMC10849652
About 7,900 targets were measured; listed, in parts, are those with a hit and a random draw of the rest. About 0.6% of all pairs of compound and target were hits.

Legend:
Experiment in all cases: log2 fold change, soluble protein after heating vs DMSO (PISA); higher = thermal stabilisation; K562 cells, 10 uM, 30 min; active = over 0.2 and 3.5 SD of the protein, either way, in both replicates (recomputed)
[1] = compound: C1=CC=C(C=C1)[C@H](COC2=CC3=C(C=C2)NC(=O)N3)NC(=O)C4=CC=CN(C4=O)CC5=CC(=C(C=C5)F)F
Procedure, shortened: (§1)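 Soluble protein was quantified by TMTpro 16plex LC-MS/MS after channel sums were equalised. It was obtained as the supernatant after 21,000xg for 90 min from pooled aliquots of K562 cells (2×10^6 cells/mL, 10 μM compound, 30 min) heated for 3 min across 48°C-58°C and extracted in PBS with 0.5% NP-40 at 4°C. Thermal stability values are relative to control samples and come from duplicates. They are given as log2 fold changes.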

[2] = compound: CC1=C(SC2=C1C(=N[C@H](C3=NN=C(N32)C)CC(=O)N)C4=CC=C(C=C4)Cl)C
Procedure, shortened: as §1

[3] = compound: CC1=C2C(=CC=C1)N=C(N(C2=O)C3=CC=CC=C3C)CN4C=NC5=C(N=CN=C54)N
Procedure, shortened: as §1

[4] = compound: Cc1sc2c(c1C)C(c1ccc(Cl)cc1)=N[C@@H](CC(=O)OC(C)(C)C)c1nnc(C)n1-2
Procedure, shortened: as §1

[5] = compound: c1ccc([C@@H]2C[C@H]2NC2CCNCC2)cc1
Procedure, shortened: as §1

Measured: log2 fold change

CKS1B (UniProt P61024)
inactive: [1] -0.004 | [2] 0.056 | [3] 0.024 | [4] -0.067 | [5] -0.02

CREB3L2 (UniProt Q70SY1)
Chain of UniProt Q70SY1 (Q70SY1 whole entry, looked up): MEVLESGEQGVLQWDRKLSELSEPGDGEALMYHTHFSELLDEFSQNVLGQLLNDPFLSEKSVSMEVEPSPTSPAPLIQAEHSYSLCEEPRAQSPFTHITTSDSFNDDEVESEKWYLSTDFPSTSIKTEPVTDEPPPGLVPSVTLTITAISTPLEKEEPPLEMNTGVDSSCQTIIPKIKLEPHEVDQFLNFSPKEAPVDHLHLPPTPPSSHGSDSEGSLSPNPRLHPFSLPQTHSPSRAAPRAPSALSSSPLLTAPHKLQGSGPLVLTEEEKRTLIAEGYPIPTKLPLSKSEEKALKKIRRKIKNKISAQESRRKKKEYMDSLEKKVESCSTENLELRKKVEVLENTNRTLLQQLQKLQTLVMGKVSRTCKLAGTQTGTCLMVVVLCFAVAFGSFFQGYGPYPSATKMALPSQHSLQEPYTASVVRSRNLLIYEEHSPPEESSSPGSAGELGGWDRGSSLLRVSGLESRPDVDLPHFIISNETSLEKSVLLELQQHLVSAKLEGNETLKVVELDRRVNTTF
inactive: [1] 0.331 | [2] -0.15 | [3] 0.296 | [4] -0.143 | [5] -0.247

CPSF6 isoform 2 (UniProt Q16630)
inactive: [1] 0.036 | [2] -0.038 | [3] 0.048 | [4] 0.02 | [5] -0.016

CETN3 (UniProt O15182)
inactive: [1] 0.019 | [2] -0.055 | [3] 0.109 | [4] 0.008 | [5] -0.014

CDK16 isoform 2 (UniProt Q00536)
Chain of UniProt Q00536 (Q00536 whole entry, looked up): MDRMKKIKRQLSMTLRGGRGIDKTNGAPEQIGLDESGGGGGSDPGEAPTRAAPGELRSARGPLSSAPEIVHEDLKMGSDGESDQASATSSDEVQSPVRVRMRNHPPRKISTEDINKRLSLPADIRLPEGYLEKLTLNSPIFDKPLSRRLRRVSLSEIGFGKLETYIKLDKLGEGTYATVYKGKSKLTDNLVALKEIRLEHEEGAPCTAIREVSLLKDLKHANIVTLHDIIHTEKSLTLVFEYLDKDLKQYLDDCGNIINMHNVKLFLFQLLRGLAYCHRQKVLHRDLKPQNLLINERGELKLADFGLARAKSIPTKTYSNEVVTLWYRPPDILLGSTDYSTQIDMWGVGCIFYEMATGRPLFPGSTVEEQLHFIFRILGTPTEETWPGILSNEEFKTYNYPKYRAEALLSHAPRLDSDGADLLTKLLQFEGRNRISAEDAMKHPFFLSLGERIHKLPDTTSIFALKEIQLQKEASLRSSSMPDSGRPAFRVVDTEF
inactive: [1] -0.009 | [2] 0.026 | [3] 0.043 | [4] -0.014 | [5] -0.074

CHCHD1 (UniProt Q96BP2)
inactive: [1] 0.07 | [2] -0.056 | [3] -0.031 | [4] 0.168 | [5] 0.021

CLSPN (UniProt Q9HAW4)
inactive: [1] 0.002 | [2] -0.009 | [3] -0.043 | [4] -0.004 | [5] 0.036

COX5A (UniProt P20674)
Chain of UniProt P20674 (P20674 whole entry, looked up): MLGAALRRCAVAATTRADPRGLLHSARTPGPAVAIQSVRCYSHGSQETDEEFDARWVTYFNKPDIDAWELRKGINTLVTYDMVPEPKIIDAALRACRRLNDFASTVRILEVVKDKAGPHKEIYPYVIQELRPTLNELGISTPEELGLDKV
inactive: [1] 0.016 | [2] 0.059 | [3] 0.037 | [4] -0.075 | [5] -0.043

CLUH (UniProt O75153)
inactive: [1] -0.05 | [2] 0.027 | [3] 0.086 | [4] -0.016 | [5] -0.052

CASP7 isoform 3 (UniProt P55210)
inactive: [1] 0.12

CASP3 (UniProt P42574)
inactive: [1] 0.018 | [2] 0.004 | [3] -0.005 | [4] -0.055 | [5] 0.003

COA6 isoform 2 (UniProt Q5JTJ3)
Chain of UniProt Q5JTJ3 (Q5JTJ3 whole entry, looked up): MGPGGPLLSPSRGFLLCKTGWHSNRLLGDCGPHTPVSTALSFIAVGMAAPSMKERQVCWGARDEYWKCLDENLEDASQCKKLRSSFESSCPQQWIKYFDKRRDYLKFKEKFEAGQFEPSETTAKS
inactive: [1] 0.06 | [2] 0.08 | [3] 0.038 | [4] -0.06 | [5] -0.015

CRTC3 (UniProt Q6UUV7)
inactive: [1] -0.083 | [2] 0.044 | [3] -0.065 | [4] 0.004 | [5] 0.034

CDK8 (UniProt P49336)
inactive: [1] 0 | [2] -0.043 | [3] 0.018 | [4] 0.035 | [5] -0.129

CS (UniProt F8VU34)
inactive: [1] -0.03

COQ7 (UniProt Q99807)
inactive: [1] -0.038 | [2] 0.016 | [3] 0.029 | [4] 0.014 | [5] 0.048

CCDC57 (UniProt Q2TAC2)
inactive: [1] 0.015 | [3] 0.047 | [4] -0.161 | [5] -0.139
active: [2] 0.262

CEPT1 (UniProt Q9Y6K0)
inactive: [1] -0.064 | [2] 0.105 | [3] 0.074 | [4] -0.121 | [5] -0.054

CNOT7 (UniProt Q9UIV1)
inactive: [1] -0.024 | [2] -0.053 | [3] 0.068 | [4] -0.032 | [5] 0.002

CERT isoform 3 (UniProt Q9Y5P4)
inactive: [1] 0.102 | [2] 0.029 | [3] 0.066 | [4] 0.14 | [5] -0.028

CHMP4C (UniProt Q96CF2)
Chain of UniProt Q96CF2 (Q96CF2 whole entry, looked up): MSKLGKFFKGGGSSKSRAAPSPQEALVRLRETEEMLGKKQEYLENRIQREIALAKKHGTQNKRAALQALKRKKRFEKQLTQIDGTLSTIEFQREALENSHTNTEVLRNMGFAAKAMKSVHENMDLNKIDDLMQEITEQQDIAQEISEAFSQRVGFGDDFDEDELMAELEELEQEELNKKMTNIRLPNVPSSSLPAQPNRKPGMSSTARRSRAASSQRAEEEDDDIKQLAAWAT
inactive: [1] -0.002 | [2] 0.169 | [3] 0.045 | [4] 0.051 | [5] 0.03

CSNK1A1 isoform 3 (UniProt P48729)
inactive: [1] -0.061

CBR1 (UniProt P16152)
inactive: [1] -0.009 | [2] 0.015 | [3] 0.01 | [4] -0.028 | [5] -0.037

CCNH (UniProt P51946)
Chain of UniProt P51946 (P51946 whole entry, looked up): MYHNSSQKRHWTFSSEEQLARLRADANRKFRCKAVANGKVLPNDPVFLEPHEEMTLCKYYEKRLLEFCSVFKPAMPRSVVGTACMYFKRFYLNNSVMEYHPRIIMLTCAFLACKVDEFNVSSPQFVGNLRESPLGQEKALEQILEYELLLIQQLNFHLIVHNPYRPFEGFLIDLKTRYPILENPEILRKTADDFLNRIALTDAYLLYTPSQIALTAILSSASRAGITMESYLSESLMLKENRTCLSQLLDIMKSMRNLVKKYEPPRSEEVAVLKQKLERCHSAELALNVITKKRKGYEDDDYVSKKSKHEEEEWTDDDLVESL
inactive: [1] 0.02 | [2] -0.035 | [3] 0.032 | [4] 0.002 | [5] 0.033

CD68 (UniProt P34810)
inactive: [1] 0.021

CD53 (UniProt P19397)
inactive: [1] -0.05 | [2] 0.142 | [3] 0.106 | [4] 0.083 | [5] 0.014

CDC37L1 (UniProt Q7L3B6)
inactive: [1] -0.009 | [2] 0.026 | [3] 0.087 | [4] 0.337 | [5] 0.02

CPT2 (UniProt P23786)
inactive: [1] -0.402 | [2] 0.19 | [3] 0.155 | [4] -0.017 | [5] -0.026

CPQ (UniProt Q9Y646)
Chain of UniProt Q9Y646 (Q9Y646 whole entry, looked up): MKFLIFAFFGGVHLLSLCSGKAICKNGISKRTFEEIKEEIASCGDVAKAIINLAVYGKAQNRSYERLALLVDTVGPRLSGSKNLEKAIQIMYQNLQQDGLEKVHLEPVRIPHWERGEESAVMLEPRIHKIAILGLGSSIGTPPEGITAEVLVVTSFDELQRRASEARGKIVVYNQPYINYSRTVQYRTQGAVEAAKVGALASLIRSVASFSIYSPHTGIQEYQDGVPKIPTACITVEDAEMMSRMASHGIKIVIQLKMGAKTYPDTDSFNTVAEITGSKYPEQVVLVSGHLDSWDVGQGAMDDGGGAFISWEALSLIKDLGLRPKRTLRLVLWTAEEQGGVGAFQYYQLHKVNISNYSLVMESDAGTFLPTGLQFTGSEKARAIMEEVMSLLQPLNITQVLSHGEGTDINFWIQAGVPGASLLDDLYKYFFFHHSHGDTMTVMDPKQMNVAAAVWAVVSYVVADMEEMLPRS
inactive: [1] 0.045 | [2] -0.077 | [3] -0.078 | [4] -0.031 | [5] 0.084

CNN3 (UniProt Q15417)
Chain of UniProt Q15417 (Q15417 whole entry, looked up): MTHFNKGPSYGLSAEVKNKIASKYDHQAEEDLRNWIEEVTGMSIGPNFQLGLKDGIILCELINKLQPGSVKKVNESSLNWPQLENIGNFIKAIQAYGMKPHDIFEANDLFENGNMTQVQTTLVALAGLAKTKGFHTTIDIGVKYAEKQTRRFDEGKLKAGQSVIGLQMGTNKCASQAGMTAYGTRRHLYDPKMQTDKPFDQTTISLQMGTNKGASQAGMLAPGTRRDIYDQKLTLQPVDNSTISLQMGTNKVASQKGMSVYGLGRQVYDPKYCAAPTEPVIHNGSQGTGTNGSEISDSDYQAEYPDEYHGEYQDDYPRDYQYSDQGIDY
inactive: [1] -0.015 | [2] 0.18 | [3] 0.079 | [4] 0.035 | [5] 0.03

CENPE (UniProt Q02224)
inactive: [1] -0.005 | [2] -0.139 | [3] 0.049 | [4] -0.001 | [5] -0.362

CDC42SE1 (UniProt Q9NRR8)
inactive: [1] -0.151 | [2] 0.016 | [3] 0.088 | [4] -0.076 | [5] -0.007

CHERP (UniProt Q8IWX8)
inactive: [1] -0.023 | [2] -0.07 | [3] 0.008 | [4] 0.101 | [5] 0.018

CSNK1A1 (UniProt P48729)
inactive: [1] 0.048 | [2] 0 | [3] 0.008 | [4] 0.046 | [5] 0.02

CD63 (UniProt P08962)
inactive: [1] 0.041 | [2] 0.02 | [3] -0.008 | [4] 0.009 | [5] 0.035

CHCHD2 (UniProt Q9Y6H1)
Chain of UniProt Q9Y6H1 (Q9Y6H1 whole entry, looked up): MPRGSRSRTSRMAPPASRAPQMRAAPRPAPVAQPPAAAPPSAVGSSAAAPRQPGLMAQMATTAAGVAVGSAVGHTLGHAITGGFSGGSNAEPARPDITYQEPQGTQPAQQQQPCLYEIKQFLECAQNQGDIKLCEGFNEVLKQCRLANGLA
inactive: [1] -0.016 | [2] 0.082 | [3] -0.007 | [4] -0.065 | [5] -0.011

COCH (UniProt O43405)
inactive: [1] 0.006 | [2] 0.061 | [3] -0.193 | [4] 0.144 | [5] 0.006

CRMP1 isoform 2 (UniProt Q14194)
Chain of UniProt Q14194 (Q14194 whole entry, looked up): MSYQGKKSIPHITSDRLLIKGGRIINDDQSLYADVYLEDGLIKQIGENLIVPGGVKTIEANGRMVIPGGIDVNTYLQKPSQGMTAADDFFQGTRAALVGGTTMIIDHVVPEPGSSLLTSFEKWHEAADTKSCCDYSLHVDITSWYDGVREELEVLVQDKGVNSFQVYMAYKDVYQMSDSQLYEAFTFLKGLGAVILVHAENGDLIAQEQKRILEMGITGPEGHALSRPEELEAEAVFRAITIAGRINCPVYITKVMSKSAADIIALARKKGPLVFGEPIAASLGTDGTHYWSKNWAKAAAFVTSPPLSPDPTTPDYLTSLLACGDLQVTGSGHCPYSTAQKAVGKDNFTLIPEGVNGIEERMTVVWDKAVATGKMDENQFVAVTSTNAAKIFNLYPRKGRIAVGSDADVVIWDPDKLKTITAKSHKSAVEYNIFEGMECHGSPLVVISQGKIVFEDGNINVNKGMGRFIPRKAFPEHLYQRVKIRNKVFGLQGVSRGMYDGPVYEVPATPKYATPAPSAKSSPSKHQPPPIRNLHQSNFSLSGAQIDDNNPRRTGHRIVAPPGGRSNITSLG
inactive: [1] -0.014 | [2] 0.074 | [3] -0.066 | [4] 0.002 | [5] -0.006

CCDC82 (UniProt Q8N4S0)
inactive: [1] -0.018 | [2] 0.056 | [3] 0.033 | [4] 0.043 | [5] 0.004

CELF2 isoform 3 (UniProt O95319)
inactive: [1] -0.005 | [2] 0.119 | [3] 0.013 | [4] 0.071 | [5] -0.014

CHCHD4 isoform 2 (UniProt Q8N4Q1)
Chain of UniProt Q8N4Q1 (Q8N4Q1 whole entry, looked up): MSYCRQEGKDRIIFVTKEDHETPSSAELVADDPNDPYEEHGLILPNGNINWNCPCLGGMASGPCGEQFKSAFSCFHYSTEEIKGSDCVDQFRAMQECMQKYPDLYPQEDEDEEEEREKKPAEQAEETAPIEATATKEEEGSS
active: [4] -0.489
inactive: [1] 0.08 | [2] 0.205 | [3] -0.006 | [5] -0.113

CDC42BPA isoform 6 (UniProt Q5VT25)
inactive: [1] -0.101 | [2] -0.039 | [3] 0.083 | [4] 0.031 | [5] 0.069

CNTN4 (UniProt Q8IWV2)
inactive: [1] 0.093 | [2] 0.154 | [3] 0.103 | [4] -0.075 | [5] -0.106

CLTB (UniProt P09497)
inactive: [1] 0.021 | [2] -0.01 | [3] -0.016 | [4] -0.01 | [5] -0.02

CDK5RAP1 (UniProt Q96SZ6)
inactive: [1] 0.056 | [2] 0.029 | [3] 0.149 | [4] 0.028 | [5] -0.023

CEP128 (UniProt Q6ZU80)
inactive: [1] -0.039 | [2] 0.099 | [3] 0.216 | [4] 0.104 | [5] 0.041

CLCN3 isoform 2 (UniProt P51790)
Chain of UniProt P51790 (P51790 whole entry, looked up): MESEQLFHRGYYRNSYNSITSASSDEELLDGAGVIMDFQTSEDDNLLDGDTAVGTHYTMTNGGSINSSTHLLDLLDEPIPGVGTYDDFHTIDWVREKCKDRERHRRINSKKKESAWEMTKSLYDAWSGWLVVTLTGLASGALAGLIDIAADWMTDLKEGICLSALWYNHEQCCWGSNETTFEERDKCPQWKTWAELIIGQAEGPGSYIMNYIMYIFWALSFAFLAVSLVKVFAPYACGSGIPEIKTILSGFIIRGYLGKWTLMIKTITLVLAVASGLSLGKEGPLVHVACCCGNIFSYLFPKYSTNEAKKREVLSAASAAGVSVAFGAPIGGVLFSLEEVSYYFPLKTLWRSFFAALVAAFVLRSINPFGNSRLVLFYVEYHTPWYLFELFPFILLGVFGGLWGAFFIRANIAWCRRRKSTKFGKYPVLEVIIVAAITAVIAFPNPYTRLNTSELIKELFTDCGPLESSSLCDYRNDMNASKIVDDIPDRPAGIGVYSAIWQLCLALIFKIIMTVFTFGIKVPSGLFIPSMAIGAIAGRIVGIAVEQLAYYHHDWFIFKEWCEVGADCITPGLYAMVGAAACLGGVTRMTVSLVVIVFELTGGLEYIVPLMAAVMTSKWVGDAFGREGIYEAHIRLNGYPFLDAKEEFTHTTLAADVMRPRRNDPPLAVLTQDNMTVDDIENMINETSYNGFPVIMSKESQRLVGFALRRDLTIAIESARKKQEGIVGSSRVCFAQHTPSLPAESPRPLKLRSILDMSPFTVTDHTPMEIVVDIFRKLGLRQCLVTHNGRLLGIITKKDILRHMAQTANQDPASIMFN
inactive: [1] 0.044 | [2] -0.006 | [3] -0.014 | [4] -0.021 | [5] 0.013

C9orf64 (UniProt Q5T6V5)
Chain of UniProt Q5T6V5 (Q5T6V5 whole entry, looked up): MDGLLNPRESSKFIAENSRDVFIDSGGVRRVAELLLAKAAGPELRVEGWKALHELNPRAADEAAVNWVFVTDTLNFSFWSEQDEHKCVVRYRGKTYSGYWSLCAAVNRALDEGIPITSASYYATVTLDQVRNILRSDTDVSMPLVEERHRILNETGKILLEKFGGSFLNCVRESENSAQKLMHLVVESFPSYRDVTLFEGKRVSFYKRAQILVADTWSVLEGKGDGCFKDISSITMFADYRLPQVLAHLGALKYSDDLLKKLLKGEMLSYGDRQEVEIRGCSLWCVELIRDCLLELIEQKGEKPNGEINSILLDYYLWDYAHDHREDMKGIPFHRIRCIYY
inactive: [1] -0.15 | [2] 0.054 | [3] 0.097 | [4] 0.052 | [5] -0.066

CERS2 (UniProt Q96G23)
inactive: [1] -0.033 | [2] 0.035 | [3] -0.012 | [4] -0.036 | [5] 0.048

CNN2 (UniProt Q99439)
inactive: [1] -0.061 | [2] 0.011 | [3] 0.039 | [4] 0.007 | [5] 0.01

CLCN3 (UniProt P51790)
inactive: [1] 0.01 | [2] 0.025 | [3] 0.064 | [4] -0.107 | [5] 0.056

COPS3 (UniProt Q9UNS2)
inactive: [1] 0.011 | [2] 0.001 | [3] 0 | [4] -0.007 | [5] -0.005

CLPX (UniProt O76031)
inactive: [1] 0.011 | [2] -0.02 | [3] 0.013 | [4] -0.035 | [5] 0.048

COPS8 (UniProt Q99627)
Chain of UniProt Q99627 (Q99627 whole entry, looked up): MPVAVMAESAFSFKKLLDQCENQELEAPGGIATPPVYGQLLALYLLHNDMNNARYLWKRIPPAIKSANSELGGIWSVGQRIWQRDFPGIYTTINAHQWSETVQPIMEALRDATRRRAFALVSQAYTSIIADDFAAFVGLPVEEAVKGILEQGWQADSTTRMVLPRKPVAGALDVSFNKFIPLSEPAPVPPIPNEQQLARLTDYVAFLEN
inactive: [1] 0.002 | [2] 0.086 | [3] 0.039 | [4] -0.123 | [5] -0.014

CD55 isoform 7 (UniProt P08174)
inactive: [1] 0.026 | [2] -0.058 | [3] -0.009 | [4] -0.066 | [5] -0.049
